# Assay results from PubChem BioAssay (NCI).
# Compounds without any hit were thinned out: in the full panel of roughly 79,000, 15% have a hit. Unmarked numbers belong to inactive results. Calls of active or inactive are those of the source. No stated cut-off is given here; in the data, active means growth inhibition above about 70%; inactive means the rest.
# Tests used:
# [1] = NCI Yeast Anticancer Drug Screen. Data for the rad50 strain (AID 155);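 further: 0% = growth of vehicle-only cultures of the same strain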; conditions: S. cerevisiae rad50 strain growth inhibition; at 50.0 µM; stronger effect = higher value
# Outline: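 Cells are treated with compound, grown, and their growth is then scored against vehicle-only cultures of the same repair-deficient yeast strain.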
# [2] = NCI Yeast Anticancer Drug Screen. Data for the mec2-1 strain (AID 157); conditions: S. cerevisiae mec2-1 strain, at 50.0 µM, stronger effect = higher value
# Outline: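 Using mec2-1 yeast: add compound, measure growth, express inhibition versus vehicle-treated cultures.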
# [3] = NCI Yeast Anticancer Drug Screen. Data for the sgs1 mgt1 strain (AID 161);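 further: 0% = growth of cultures given vehicle only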; conditions: S. cerevisiae sgs1 mgt1 strain, at 50.0 µM, stronger effect = higher value
# Outline: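 Compounds are added to genetically altered yeast, and growth is compared with cultures given vehicle alone to give percent inhibition.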
# [4] = NCI Yeast Anticancer Drug Screen. Data for the cln2 rad14 strain (AID 165);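 further: 0% = growth equal to vehicle treated cultures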; conditions: S. cerevisiae cln2 rad14 strain, at 50.0 µM, stronger effect = higher value
# Outline: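 Yeast strain cln2 rad14, bearing defects in cell cycle control and DNA repair, serves as the test system; values reflect growth inhibition compared with vehicle.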
# [5] = NCI Yeast Anticancer Drug Screen. Data for the bub3 strain (AID 167); conditions: S. cerevisiae bub3 mutant strain, at 50.0 µM, stronger effect = higher value
# Outline: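 Part of a panel of yeast mutants defective in DNA damage repair or cell cycle regulation. Each strain is grown with compound, and inhibition is calculated relative to solvent-treated cultures.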
# [6] = NCI Yeast Anticancer Drug Screen. Data for the mlh1 rad18 strain (AID 175); conditions: S. cerevisiae mlh1 rad18 strain growth inhibition; at 50.0 µM; stronger effect = higher value
# Outline: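 Steps: expose repair-defective yeast to compound; measure growth; express inhibition against vehicle-treated controls.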
Structure (SMILES),growth inhibition [1],growth inhibition [2],growth inhibition [3],growth inhibition [4],growth inhibition [5],growth inhibition [6]
Cn1c(/N=C(/N)N=C(N)N)cc(=O)n(C)c1=O,12.8%,5.45%,20.3%,34.7%,29.6%,21.8%
C=CCSc1nc2ccc(N3C(=O)CCC3=O)cc2s1,15.4%,-11.7%,-10.6%,10.2%,6.05%,4%
O=C(c1ccccc1)C1(c2ccccc2)CCCCC1,19.6%,15.6%,20.1%,-10.6%,0.45%,32.6%
COC(=O)c1ccc2c(c1)nnn2C(C)=O,-9.55%,-12.7%,-7.25%,-21.9%,1.7%,4.65%
CC1(C)OC2OC(C3CC3)C(O)C2O1 (stereo not given),-4.1%,4.75%,3%,-36.1%,11.9%,-1.85%
CN1CC(=O)N2CCCCC2C(c2ccccc2)C1 (stereo not given),-4.85%,2.85%,-0.25%,-34.7%,-9.35%,-1.25%
O=C(Nc1ccccc1C(F)(F)F)Oc1ccc(Cl)cc1Cc1ccccc1,99.4% (active),99.6% (active),99.7% (active),99.3% (active),99.2% (active),99.5% (active)
Cc1cc(C)c(CCl)c(C)c1CCl,0.9%,2%,-9.1%,-57.5%,5.75%,10.2%
C[N+]1(C)CCCC(CN2c3ccccc3Sc3ccccc32)C1 (stereo not given),10.8%,-3.85%,7.85%,-13.4%,5.9%,15.4%
Br/C=C/c1ccccc1,23.6%,11.3%,0.6%,-14.7%,5.85%,46.1%
O=c1c2ccccc2oc2cc3c(c(O)c12)CCCC3,-7.65%,-13.9%,-14.5%,-6.95%,3.15%,-2.95%
CC1=NN(C(=O)CC(=O)Nc2ccc(C(=O)O)cc2)C(=O)C1N=Nc1ccc(S(N)(=O)=O)cc1 (stereo not given),-4.7%,-15.8%,-1.5%,-24.3%,0.55%,-5.95%
CCNc1nc(C)nc2c1cnn2-c1ccc(C)cc1,6.25%,-3.4%,25.3%,-27.5%,-21.8%,7.25%
Cc1ccc(S(=O)(=O)OC(c2ccc(C(OS(=O)(=O)c3ccc(C)cc3)(C(F)(F)F)C(F)(F)F)cc2)(C(F)(F)F)C(F)(F)F)cc1,4.45%,6.65%,-17.8%,10.8%,4.4%,4.7%
CC1CCCC(C)C1CO (stereo not given),3.65%,-31.6%,7.75%,22.7%,-17.8%,15.8%
CCC1(C(=O)OC)CCC2C3CCC4CCCCC4(C)C3CCC21C (stereo not given),4.6%,-8.9%,9.25%,-3.95%,5.4%,11.1%
CCCCOC(=O)NC(=O)c1cn(CCCOC(=O)CCCCCCCCC(=O)OCCCn2cc(C(=O)NC(=O)OCCCC)c(=O)[nH]c2=O)c(=O)[nH]c1=O,-23.2%,-28.2%,-32.8%,5.05%,-5.85%,-35.9%
CC(C)(C)C(=O)Nc1ccccc1,37.7%,17%,0.2%,1.55%,-12.4%,23%
CCNC(=O)NCN1CCOCC1,26.2%,-0.5%,16.9%,9.45%,0.4%,9%
CCCCCCNC(=O)NC,-2.3%,-11.5%,-16.8%,-36.2%,-21.1%,-7.05%
